# RORgamma inh = ROR gamma (mouse) transcription inhibition; P51450; Drosophila S2 Gal4-RORgamma UAS-luciferase reporter, 20 h; Potency, µM (top dose mostly 53.6 µM), for inactives: at the top dose activity change, negative = inhibition, actives largely listed as inhibitors; 5.4% of 310,000 active; further: potency means the concentration at half of the fitted maximal effect; nearly all actives have a fitted effect of over 60% in size
# Target sequence (P51450 whole entry, looked up, the tested form may be a part): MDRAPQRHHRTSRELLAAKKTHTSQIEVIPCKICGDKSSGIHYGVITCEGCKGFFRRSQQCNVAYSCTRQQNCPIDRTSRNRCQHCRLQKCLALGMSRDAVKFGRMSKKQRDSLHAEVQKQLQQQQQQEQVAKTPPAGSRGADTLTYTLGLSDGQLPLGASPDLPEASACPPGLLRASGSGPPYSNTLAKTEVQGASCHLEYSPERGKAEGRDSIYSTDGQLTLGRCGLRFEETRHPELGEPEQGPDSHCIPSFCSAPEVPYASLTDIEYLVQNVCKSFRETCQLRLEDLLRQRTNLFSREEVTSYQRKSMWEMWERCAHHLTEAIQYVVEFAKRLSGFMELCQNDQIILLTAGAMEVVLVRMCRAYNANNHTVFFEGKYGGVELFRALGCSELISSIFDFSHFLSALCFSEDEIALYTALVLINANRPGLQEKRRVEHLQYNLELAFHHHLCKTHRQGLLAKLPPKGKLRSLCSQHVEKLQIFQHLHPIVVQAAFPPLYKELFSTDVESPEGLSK
#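 ROR gamma transcriptional activity was tracked as Gal4-UAS luciferase output in stably transfected Drosophila Schneider cells, with compound added 1 hr before 700 uM copper sulfate induction and a 20 hr ambient-temperature incubation.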
# Gal4-VP16 FLuc = inhibits Gal4-VP16 luciferase reporter, ROR gamma counter-screen; Drosophila S2 Gal4-VP16 UAS-luciferase, luminescence, 20 h; 3.5% of 310,000 active; Potency, µM (doses to about 53.6 µM), for inactives: top-dose activity, negative = inhibition, most hits filed as inhibitors;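 further: Gal4-VP16 expression switched on by copper sulfate through the metallothionein promoter; potency means the concentration at half of the fitted maximal effect; nearly all actives have a fitted effect of over 50% in size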
# DT40 TDP1 no CPT = qHTS for Inhibitors of human tyrosyl-DNA phosphodiesterase 1 (TDP1): qHTS in cells in absence of CPT; Potency, µM (series often up to 46.2 µM), for the others: top-dose activity change, negative = growth inhibition, most hits filed as inhibitors; DT40 Tdp1-/- hTDP1 cells, no CPT, ATP luminescence, 48 h; 15% of 420,000 active; AID 686978, 2013; further: potency means the concentration at half of the fitted maximal effect; nearly all actives have a fitted effect of over 55% in size
#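 A cellular qHTS used chicken DT40 cells lacking endogenous Tdp1 but carrying stably transfected human TDP1. Compounds were applied without camptothecin, and cell growth kinetics were judged by ATP-dependent luminescence after ≥48 hr.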
# IL-1B inflam inh = inhibitors of inflammasome signaling (IL-1 beta secretion); 4.7% of 360,000 active; activity change, % at 57.5 µM; THP-1 LPS/ATP IL-1B secretion, AlphaLISA, 16 h; stronger effect = lower value; in the data active means activity change below about -50%; inconclusive means mostly about -30% to -49%
#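 THP-1 cells pretreated 1 hr with compounds (up to 57.5 uM final), then stimulated with LPS (250 ng/mL final) plus ATP (1.25 mM final); secreted IL-1B measured by AlphaLISA after 16 hr, decreased signal indicating inhibition.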
# ELG1 repair inh = blocks ELG1-dependent DNA repair in HEK293T cells; 2.3% of 330,000 active; Potency, µM (titrated, usually from 46.1 µM), for the others: top-dose activity change, negative = inhibition, usual class: inhibitors; HEK293T ELG1-luciferase reporter, luminescence, 16 h; DNA damage induced by 5-fluorouridine; further: potency means the concentration at half of the fitted maximal effect; nearly all actives have a fitted effect of over 55% in size
#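 HEK293T cells expressing luciferase-tagged ELG1 (2,000/well) received 5-Fluorouridine plus compound or DMSO for 16 hr at 37 °C. Luciferase was read by ONE-Glo luminescence after 30 min at room temperature.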
# TDP1 cell CPT = growth inhibition of DT40 Tdp1-/-;hTDP1 cells with camptothecin (screen for TDP1 inhibitors). chicken DT40 Tdp1-/-;hTDP1 cells + 20 nM CPT, ATP luminescence, 48 h. Potency, µM (top dose mostly 46.2 µM), without a hit: top-dose activity change, negative = growth inhibition, most hits filed as inhibitors. 12% of 420,000 active; further: potency means the concentration at half of the fitted maximal effect; nearly all actives have a fitted effect of over 55% in size
#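 Chicken DT40 Tdp1-/- cells stably complemented with human TDP1 were seeded at 400 cells/well in medium containing 20 nM camptothecin, exposed to pin-transferred compounds, and grown at 37 °C for at least 48 hr. Viability was read as ATP luminescence.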
# An asterisk follows results filed as active; ? = inconclusive; · = no result shown. This is a sample that favours compounds with a hit; in the whole collection about 21% have one here. Unless noted, the call rests on the fitted dose curve; in most records, active means well fitted curve in the direction sought with a large enough effect; inconclusive means small, poorly fitted or top-dose-only effect, or another doubt; inactive means no such curve, though single readings can be large; an effect the other way counts as inactive or inconclusive. On the % scale 0 is the no-effect control and ±100 the full control effect.
SMILES,RORgamma inh,Gal4-VP16 FLuc,DT40 TDP1 no CPT,IL-1B inflam inh,ELG1 repair inh,TDP1 cell CPT
O=C(COc1ccc(Cl)cc1)NCc1ccccc1,29%,11%,-14%,-12,-15%,-16%
COc1cc(CN2CCCC(CO)(Cc3ccccc3)C2)ccc1O (configuration not stated),?,-11%,-11%,-8,-2%,-5%
CC(OC(=O)Cn1cnc2ccccc2c1=O)C(=O)NCc1ccccc1 (configuration not stated),·,·,-11%,-2,7%,3%
Cc1ccc(NC(=O)NCCc2c(C)nn(C)c2C)c(Cl)c1,·,·,-25%,·,·,-8%
CC(C)(C)S(=O)(=O)c1ccc(S(=O)(=O)C(C)(C)C)s1,-3%,?,·,·,-6%,·
CCOC(=O)N1CCC(NC(=O)c2ccc3c(c2)N(Cc2ccccc2)C(=O)c2ccccc2S3=O)CC1 (configuration not stated),·,·,-2%,·,·,-1%
COc1ccc(OC)c(Nc2cc3ccccc3c(=O)[nH]2)c1,·,·,1.8µM*,63,·,1.3µM*
CCc1nc2cc(C(=O)N(C)CC3COCCO3)cc(NC(=O)c3ccccc3OC)c2n1C (configuration not stated),·,·,-9%,·,·,19%
CCC1=NN(C(=O)c2ccccc2[N+](=O)[O-])C(O)(c2ccccc2)C1 (configuration not stated),·,·,-27%,27,·,-12%
ClC(Cl)(Cl)C1=NCc2nnn(Cc3ccccc3)c2N1,·,·,-2%,25,·,-5%
CC(=O)NCCC(=O)N1CCc2c([nH]c3ccccc23)C1c1cccc(C)c1 (configuration not stated),0%,?,-25%,10,?,-30%
CCOC(=O)c1ccn(-c2nc(-c3cccc(OC)c3)cc(C(F)(F)F)n2)n1,·,·,21µM*,·,·,15µM*
COc1cccc(C#Cc2cnc3c(c2)C(=O)N([C@@H](C)CO)C[C@H](C)[C@H](CN(C)C(=O)C2CCC2)O3)c1,·,·,13µM*,-24,·,?
O=C(CSC(=S)N1CCOCC1)c1cc2ccccc2oc1=O,?,-8%,?,51,?,?
Fc1c(F)c(F)c(/C=N/NC(=S)Nc2cccnc2)c(F)c1F,2.5µM*,3.5µM*,18µM*,-102*,?,?
Oc1ccc(O)cc1,11µM*,?,?,·,·,21µM*
O=C(NCCN1CCOCC1)C1CC(=O)N(c2ccc(F)cc2)C1 (configuration not stated),0%,10%,?,-12,2%,-3%
COc1ccc(-n2c(NNC(C)=O)nc3sc4c(c3c2=O)CCCC4)cc1,-1%,0%,4.1µM*,-16,-10%,3.3µM*
N#Cc1ccc(OCC(=O)N2CCN(S(=O)(=O)c3ccc(Cl)s3)CC2)cc1,·,·,?,?,?,16µM*
Cc1nnc(C)c2c(C)n(-c3ccccc3)c(C)c12,15%,1%,23µM*,21,?,23µM*
COCCNc1c2c(c(C#N)c3nc4ccccc4n13)CCCC2,-9%,-9%,21µM*,13,?,26µM*

# Screening data from PubChem BioAssay.
